Measured values: the supplement of paper PMC11732987, “Enantioselective OTUD7B fragment discovery through chemoproteomics screening and high-throughput optimisation” (Communications Chemistry, 2025)

Assays:
Experiment in all cases: log2 ratio of Biotin-Ahx-Ub-VS probe labelling (fragment/DMSO); higher = less target engagement (more negative = stronger competition), active = hit call of the paper (q ≤ 0.05, log2 ratio ≤ -1)
Conditions in all cases: compound concentration: 200 uM; treatment time: 3 h
USP34 = USP34 (UniProt Q70CQ2)
Outline: (§1)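 Global-median-normalised Spectronaut label-free quantities were compared by unpaired t-test, and values are average log2 ratios of fragment over vehicle. Only proteins with ≥2 unique peptides were used. HEK293T lysate (495 µg per sample) was treated in triplicate with fragment at 200 µM or vehicle for 3 h and then with Biotin-Ahx-Ub-VS at 0.5 µM final for 1 h. Labelled DUBs were then NeutrAvidin-enriched, digested with LysC and trypsin, and run by diaPASEF LC-MS/MS.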

USP36 = target: T1, USP36 (UniProt Q9P275)
T1 sequence (whole entry): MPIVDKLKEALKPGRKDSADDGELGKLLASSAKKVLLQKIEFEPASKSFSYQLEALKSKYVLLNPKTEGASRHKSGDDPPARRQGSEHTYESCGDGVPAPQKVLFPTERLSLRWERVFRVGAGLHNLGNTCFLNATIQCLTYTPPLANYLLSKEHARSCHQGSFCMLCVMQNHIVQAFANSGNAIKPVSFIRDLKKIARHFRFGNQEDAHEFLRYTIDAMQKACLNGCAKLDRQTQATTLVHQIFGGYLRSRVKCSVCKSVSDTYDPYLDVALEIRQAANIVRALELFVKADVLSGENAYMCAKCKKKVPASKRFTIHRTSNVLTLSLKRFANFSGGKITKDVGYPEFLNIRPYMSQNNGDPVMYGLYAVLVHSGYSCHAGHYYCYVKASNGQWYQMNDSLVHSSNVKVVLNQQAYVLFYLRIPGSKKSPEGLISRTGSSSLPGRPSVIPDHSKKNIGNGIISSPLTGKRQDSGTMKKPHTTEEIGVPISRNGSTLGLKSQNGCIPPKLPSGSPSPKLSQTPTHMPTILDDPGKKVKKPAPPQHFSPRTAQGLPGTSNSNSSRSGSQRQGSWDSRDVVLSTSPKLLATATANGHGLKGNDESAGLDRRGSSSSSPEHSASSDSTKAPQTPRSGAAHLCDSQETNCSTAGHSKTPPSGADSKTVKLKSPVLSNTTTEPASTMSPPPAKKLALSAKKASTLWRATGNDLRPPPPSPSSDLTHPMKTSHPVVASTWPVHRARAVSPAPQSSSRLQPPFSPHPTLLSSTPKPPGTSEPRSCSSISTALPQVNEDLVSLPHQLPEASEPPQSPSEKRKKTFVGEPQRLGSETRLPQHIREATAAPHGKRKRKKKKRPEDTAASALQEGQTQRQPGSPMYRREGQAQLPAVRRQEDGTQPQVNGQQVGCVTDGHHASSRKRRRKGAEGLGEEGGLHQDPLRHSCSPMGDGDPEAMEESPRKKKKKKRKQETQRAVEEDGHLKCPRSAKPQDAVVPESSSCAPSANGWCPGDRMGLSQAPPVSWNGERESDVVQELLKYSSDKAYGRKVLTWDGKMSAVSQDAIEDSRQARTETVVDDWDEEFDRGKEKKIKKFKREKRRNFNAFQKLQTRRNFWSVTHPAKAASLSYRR
Outline: as §1

USP38 = target: T2, USP38 (UniProt Q8NB14)
T2 sequence (whole entry): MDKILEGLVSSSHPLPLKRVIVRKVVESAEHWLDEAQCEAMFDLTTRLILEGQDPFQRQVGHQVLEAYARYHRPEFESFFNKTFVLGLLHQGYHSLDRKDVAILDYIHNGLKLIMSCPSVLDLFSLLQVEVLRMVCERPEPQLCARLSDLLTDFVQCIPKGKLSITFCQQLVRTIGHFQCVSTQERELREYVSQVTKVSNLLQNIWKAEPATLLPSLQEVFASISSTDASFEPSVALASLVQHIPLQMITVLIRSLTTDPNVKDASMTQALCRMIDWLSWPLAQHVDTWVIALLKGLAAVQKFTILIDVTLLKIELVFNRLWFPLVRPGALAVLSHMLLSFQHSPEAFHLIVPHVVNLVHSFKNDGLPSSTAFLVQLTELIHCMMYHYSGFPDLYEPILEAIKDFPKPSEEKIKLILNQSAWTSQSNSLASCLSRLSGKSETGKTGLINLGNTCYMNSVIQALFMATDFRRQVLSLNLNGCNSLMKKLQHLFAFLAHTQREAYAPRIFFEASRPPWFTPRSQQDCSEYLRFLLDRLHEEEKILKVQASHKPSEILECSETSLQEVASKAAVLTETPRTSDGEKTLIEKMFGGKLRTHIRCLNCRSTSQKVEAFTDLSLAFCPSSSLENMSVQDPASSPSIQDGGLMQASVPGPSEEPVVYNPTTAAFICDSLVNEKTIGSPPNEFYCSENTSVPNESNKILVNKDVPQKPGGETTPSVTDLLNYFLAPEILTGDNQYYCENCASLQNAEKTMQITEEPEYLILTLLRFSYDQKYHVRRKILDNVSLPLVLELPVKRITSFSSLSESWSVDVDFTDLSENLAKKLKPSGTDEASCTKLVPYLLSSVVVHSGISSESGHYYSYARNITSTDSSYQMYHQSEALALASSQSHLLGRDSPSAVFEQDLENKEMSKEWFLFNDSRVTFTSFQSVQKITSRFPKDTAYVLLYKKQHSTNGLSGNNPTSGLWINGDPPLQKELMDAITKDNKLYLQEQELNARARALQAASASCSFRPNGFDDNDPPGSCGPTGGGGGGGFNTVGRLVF
Outline: as §1

USP39 = target: T3, USP39 (UniProt Q53GS9)
T3 sequence (whole entry): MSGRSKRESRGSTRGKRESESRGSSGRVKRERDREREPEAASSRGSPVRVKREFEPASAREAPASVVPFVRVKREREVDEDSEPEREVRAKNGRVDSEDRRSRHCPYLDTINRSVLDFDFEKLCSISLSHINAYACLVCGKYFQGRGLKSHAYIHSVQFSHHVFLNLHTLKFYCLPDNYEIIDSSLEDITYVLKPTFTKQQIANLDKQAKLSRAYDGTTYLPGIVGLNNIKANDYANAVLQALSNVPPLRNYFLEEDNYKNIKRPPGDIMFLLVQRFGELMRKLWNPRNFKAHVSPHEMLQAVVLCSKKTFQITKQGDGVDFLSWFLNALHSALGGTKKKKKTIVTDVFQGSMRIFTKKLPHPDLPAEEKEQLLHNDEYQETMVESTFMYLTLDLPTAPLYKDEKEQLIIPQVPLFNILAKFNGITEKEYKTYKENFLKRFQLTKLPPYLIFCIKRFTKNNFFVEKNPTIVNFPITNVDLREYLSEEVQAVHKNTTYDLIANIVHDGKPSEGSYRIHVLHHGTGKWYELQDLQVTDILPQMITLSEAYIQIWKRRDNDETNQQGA
Outline: as §1

USP4 = target: T4, USP4 (UniProt Q13107)
T4 sequence (whole entry): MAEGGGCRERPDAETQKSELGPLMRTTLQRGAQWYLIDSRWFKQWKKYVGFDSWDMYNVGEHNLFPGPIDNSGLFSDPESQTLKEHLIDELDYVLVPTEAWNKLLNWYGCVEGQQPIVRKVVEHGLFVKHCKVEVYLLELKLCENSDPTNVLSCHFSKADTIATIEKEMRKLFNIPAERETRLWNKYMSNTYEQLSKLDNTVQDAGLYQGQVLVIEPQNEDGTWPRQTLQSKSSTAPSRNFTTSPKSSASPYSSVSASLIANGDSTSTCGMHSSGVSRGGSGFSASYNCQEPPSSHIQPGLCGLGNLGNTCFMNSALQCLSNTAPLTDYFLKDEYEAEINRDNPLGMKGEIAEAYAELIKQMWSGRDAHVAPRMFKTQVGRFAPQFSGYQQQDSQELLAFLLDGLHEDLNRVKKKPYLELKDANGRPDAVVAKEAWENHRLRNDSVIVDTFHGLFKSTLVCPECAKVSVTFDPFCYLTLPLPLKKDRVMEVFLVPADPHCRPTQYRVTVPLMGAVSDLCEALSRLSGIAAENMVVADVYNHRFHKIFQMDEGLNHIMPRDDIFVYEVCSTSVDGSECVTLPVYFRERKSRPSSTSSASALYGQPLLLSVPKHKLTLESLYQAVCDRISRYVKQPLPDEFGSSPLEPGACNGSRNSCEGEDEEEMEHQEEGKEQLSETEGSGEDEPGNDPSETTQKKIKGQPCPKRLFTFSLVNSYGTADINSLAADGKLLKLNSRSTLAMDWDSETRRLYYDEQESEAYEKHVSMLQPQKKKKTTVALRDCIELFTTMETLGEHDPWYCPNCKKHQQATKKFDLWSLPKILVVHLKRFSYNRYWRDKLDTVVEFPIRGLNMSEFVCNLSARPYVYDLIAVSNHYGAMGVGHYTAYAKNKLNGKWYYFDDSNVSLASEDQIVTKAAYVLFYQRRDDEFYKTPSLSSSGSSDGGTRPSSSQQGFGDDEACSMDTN
Outline: as §1

Measured: log2 ratio of Biotin-Ahx-Ub-VS probe labelling

Sequence of USP34 (Q70CQ2 whole entry, the tested form may be a part): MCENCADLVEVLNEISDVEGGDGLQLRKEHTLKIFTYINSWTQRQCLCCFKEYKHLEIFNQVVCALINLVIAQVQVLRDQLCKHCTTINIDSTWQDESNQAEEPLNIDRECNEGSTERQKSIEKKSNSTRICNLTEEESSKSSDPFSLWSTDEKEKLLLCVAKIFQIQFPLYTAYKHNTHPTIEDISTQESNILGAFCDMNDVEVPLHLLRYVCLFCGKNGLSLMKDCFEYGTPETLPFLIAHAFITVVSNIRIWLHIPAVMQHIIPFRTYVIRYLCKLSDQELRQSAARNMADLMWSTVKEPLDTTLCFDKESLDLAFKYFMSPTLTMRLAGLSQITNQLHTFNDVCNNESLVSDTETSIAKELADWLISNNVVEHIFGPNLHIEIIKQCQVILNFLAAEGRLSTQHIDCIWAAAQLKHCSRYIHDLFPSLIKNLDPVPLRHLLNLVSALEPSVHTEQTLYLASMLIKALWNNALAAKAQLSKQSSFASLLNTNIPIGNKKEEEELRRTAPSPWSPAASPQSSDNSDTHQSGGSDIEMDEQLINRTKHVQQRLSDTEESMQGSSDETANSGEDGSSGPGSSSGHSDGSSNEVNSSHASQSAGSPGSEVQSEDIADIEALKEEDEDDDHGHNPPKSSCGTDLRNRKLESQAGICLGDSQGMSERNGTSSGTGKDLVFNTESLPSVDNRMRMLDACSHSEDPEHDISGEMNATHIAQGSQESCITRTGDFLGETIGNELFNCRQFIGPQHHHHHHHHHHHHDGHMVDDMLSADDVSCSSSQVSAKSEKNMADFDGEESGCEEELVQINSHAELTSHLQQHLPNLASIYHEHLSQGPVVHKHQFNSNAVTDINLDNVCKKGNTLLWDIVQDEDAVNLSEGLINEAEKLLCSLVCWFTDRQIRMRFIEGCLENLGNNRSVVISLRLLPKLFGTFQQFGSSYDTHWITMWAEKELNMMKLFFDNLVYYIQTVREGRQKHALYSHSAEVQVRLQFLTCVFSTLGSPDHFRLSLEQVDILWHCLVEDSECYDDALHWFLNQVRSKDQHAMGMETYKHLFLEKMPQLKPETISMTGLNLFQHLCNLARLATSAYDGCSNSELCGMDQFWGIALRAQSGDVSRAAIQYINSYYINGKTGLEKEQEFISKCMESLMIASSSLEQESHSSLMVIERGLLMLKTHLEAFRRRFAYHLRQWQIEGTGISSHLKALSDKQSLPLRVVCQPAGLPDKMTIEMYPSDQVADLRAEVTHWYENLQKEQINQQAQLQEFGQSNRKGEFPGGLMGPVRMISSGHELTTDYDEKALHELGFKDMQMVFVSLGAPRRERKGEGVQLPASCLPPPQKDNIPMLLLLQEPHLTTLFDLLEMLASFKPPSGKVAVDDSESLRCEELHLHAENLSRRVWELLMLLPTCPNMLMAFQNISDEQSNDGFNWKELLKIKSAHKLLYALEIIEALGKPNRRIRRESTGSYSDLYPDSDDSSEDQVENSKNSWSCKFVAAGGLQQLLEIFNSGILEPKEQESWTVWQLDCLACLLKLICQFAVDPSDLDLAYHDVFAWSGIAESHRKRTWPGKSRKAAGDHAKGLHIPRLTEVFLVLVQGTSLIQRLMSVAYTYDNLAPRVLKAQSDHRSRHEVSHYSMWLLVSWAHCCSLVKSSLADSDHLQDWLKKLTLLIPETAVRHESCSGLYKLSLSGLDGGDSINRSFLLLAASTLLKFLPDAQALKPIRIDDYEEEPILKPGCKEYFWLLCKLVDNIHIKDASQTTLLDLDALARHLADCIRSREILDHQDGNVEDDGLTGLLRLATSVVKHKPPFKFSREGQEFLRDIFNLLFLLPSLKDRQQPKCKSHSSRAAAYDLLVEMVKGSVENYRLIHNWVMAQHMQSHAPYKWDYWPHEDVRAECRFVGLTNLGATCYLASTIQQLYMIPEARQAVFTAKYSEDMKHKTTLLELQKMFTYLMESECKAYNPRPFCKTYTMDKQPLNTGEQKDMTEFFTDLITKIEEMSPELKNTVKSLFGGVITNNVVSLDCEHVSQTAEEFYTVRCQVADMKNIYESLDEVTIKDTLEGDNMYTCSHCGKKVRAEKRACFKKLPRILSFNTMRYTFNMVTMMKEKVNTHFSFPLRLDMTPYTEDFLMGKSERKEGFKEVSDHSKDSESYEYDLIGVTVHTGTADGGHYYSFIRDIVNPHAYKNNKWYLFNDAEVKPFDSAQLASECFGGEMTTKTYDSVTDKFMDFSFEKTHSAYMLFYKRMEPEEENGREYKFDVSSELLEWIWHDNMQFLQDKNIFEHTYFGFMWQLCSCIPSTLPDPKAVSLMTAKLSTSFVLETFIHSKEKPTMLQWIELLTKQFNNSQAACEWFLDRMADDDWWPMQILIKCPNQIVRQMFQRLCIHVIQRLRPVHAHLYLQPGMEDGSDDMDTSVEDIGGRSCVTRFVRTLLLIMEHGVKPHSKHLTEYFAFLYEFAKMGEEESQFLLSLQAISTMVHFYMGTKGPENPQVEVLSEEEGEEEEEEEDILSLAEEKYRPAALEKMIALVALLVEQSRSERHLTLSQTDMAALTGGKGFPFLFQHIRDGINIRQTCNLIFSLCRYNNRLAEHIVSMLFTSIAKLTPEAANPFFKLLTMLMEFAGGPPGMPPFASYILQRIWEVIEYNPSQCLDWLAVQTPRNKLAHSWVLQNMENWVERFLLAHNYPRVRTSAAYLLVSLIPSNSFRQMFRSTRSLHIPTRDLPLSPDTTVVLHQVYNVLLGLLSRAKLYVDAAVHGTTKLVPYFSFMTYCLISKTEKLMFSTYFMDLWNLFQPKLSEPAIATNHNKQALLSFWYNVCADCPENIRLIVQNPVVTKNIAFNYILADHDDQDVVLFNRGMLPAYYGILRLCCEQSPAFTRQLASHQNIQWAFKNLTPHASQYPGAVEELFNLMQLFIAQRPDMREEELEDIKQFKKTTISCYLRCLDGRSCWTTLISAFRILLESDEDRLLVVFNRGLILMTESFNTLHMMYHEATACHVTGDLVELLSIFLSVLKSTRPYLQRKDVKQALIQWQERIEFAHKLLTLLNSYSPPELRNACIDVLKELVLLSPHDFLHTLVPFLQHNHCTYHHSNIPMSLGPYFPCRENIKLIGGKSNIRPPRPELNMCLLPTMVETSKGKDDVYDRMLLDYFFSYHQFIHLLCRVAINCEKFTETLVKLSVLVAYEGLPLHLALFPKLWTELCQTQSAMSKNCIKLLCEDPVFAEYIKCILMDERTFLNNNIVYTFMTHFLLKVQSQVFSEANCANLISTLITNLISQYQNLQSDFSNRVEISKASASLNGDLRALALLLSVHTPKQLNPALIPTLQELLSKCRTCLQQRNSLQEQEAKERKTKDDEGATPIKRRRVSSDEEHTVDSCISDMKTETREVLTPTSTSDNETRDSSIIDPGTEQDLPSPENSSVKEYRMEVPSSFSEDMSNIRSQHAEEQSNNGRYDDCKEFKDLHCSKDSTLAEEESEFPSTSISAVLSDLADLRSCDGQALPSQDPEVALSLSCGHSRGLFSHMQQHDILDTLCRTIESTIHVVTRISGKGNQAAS

CC(NC(=O)CCl)c1noc(Cc2ccccc2)n1 (stereo not given)
inactive: USP34 -0.0517 | USP36 -0.338 | USP38 -0.21 | USP39 -0.245 | USP4 -0.142
